# Measurements as given in PubChem BioAssay (NCATS).
# Where “and” joins values, the source holds several entries; their conditions need not be identical. Equal values may be shown once. Inconclusive results are not listed. A call without a number means that no potency is given here. Calls of active or inactive are those of the source. Calls come from the whole dose curve; as a rule, active = well fitted cell-killing curve with a large enough effect; inconclusive = small, poorly fitted or top-dose-only effect; inactive = no such curve, though single readings can be large or run the other way.
# Experiment: qHTS of pediatric cancer cell lines to identify multiple opportunities for drug repurposing: Primary screen for NB-EBc1 cells (AID 1347095)
# Details: NB-EBc1 neuroblastoma viability, CellTiter-Glo luminescence, 48 h; series mostly up to 46 µM; activity change, negative = cytotoxic: at the top concentration
# From the text: Drug repurposing or repositioning has been offered as a strategy for drug development in oncology programs. This approach has special potential for childhood cancers and other rare or orphan diseases, where the expected return on new drug development has been a disincentive to pharmaceuticals. […] In this project we exploit the poly-pharmacology of drugs to discover new indications via phenotypic screening of a panel of 19 well-characterized cell lines derived from solid tumors seen in children and adolescents. The goal is to identify approved drugs with previously unrecognized anticancer properties that has the potential to reveal new mechanisms and biological processes involved in carcinogenesis or drug resistance. We employed a titration-based paradigm (quantitative high-throughput screening or qHTS), where all compounds were tested at multiple concentrations for their effect on cell viability. Concentration-response curves (CRCs) were derived directly from the primary screen, and both potency and efficacy values were used to identify compounds with robust bioactivity profiles. We screened the NIH Chemical Genomics Center (NCGC) Pharmaceutical Collection (NPC) and Mechanism Interrogation Plate (MIPE) small molecule collections of approved and investigational compounds against these cell lines; and measured metabolically active cells after 48 hours of compound treatment as a proxy for cell viability. […] Assay Submitter: Nathalia J. Martinez, National Center for Advancing Translational Sciences, National Institutes of Health, Rockville, MD, USA; email: natalia.martinez@nih.gov Shen, M et al. Quantitative high-throughput phenotypic screening of pediatric cancer cell lines identifies multiple opportunities for drug repurposing. Oncotarget 2017 Dec 19;9(4):4758-4772. PMID 29435139.
# The cells were obtained from University of North Carolina (UNC), Pediatric Preclinical Testing Program (PPT), and Coriell Institute (CI). qHTS cell viability assay: Cells were assayed in growth media at a density of 500-1,000 cells/well. Five microliters of cells were dispensed into 1,536-well, white, solid-bottom, TC-treated plates (Greiner Bio One) using a multidrop dispenser and incubated at 37 degrees C, 5% CO2, under a humidified atmosphere for 5 hours. Twenty-three nanoliters of compounds and controls (neutral control DMSO or positive control bortezomib at final concentration of 2.3 µM) were subsequently transferred by Kalypsys pintool. For primary screens, the MIPE collection was tested at 11-point dilutions (final concentrations range from 0.78 nM to 46 µM) and the NPC collection at 8-point dilutions (final concentrations range from 0.59 nM to 46 µM). Compounds tested in follow-up screens were assayed at 11-point dilutions. Cells were incubated for 48 hours, followed by addition of 3 µL of CellTiter-Glo (Promega). After a 15 min incubation at room temperature, samples were analyzed for luminescence intensity using a ViewLux High-throughput CCD imager equipped with clear filters.
# Potency is the fitted concentration of half-maximal effect.
SMILES,Potency,"activity change, negative = cytotoxic"
CCCc1cc(C(N)=S)ccn1,inactive,
COC(=O)Nc1nc2ccc(S(=O)c3ccccc3)cc2[nH]1 (stereo not given),473 nM (active) and 8.33 µM (active),
CC(C)C1CCC(C(=O)N[C@H](Cc2ccccc2)C(=O)O)CC1 (stereo not given in full),inactive,
CC1(C)[C@H](C(=O)O)N2C(=O)C[C@H]2S1(=O)=O,inactive,
CCOc1cc(N)c(Cl)cc1C(=O)NCC1CN(Cc2ccc(F)cc2)CCO1 (stereo not given),inactive,
CN(CCOc1ccc(CC2SC(=O)NC2=O)cc1)c1ccccn1 (stereo not given),inactive,
N[C@@H](C(=O)N[C@@H]1C(=O)N2C(C(=O)O)=C(Cl)CS[C@H]12)c1ccccc1,inactive,
CC(=O)Oc1ccccc1C(=O)Nc1ncc([N+](=O)[O-])s1,10.8 µM (active) and 15 µM (active),
CC1CC2C3CCC4=CC(=O)C=C[C@]4(C)[C@@]3(F)[C@@H](O)C[C@]2(C)[C@@]1(O)C(=O)CO (stereo not given in full),,11% (inactive)
CC(=O)[C@H]1CC[C@H]2[C@@H]3CCC4=CC(=O)CC[C@]4(C)[C@H]3CC[C@]12C,,4.49% (inactive)
COc1cc(NCc2ccc3nc(N)nc(N)c3c2C)cc(OC)c1OC,3.72 µM (active),
Cc1noc(NS(=O)(=O)c2ccc(N)cc2)c1C,inactive,
CN(C)c1ccc(C(=C2C=CC(=[N+](C)C)C=C2)c2ccc(N(C)C)cc2)cc1,2.99 µM (active) and 935 nM (active),
CCCCCCNC(=O)n1cc(F)c(=O)[nH]c1=O,2.99 µM (active) and 4.18 µM (active),
Nc1nc(F)nc2c1ncn2[C@@H]1O[C@H](CO)[C@@H](O)[C@@H]1O,841 nM (active) and 1.05 µM (active),
NC(=O)c1ccc2[nH]ccc2c1,,-5.09% (inactive)
C#CCN[C@@H]1CCc2ccccc21,inactive,
CN1CCN(c2c(F)cc3c(=O)c(C(=O)O)cn(CCF)c3c2F)CC1,inactive,
CCC(C)(C)c1ccc(CC(C)CN2C[C@@H](C)O[C@@H](C)C2)cc1 (stereo not given in full),inactive,
CCC(=O)O[C@]1(C(=O)SCF)[C@H](C)C[C@H]2[C@@H]3C[C@H](F)C4=CC(=O)C=C[C@]4(C)[C@@]3(F)[C@@H](O)C[C@@]21C,,-2.04% (inactive)

SMILES,Potency,"activity change, negative = cytotoxic"
O=S(=O)(c1cccc2cnccc12)N1CCCNCC1,inactive,
NNC(=O)c1ccncc1,inactive,
CC1=CC(=O)c2ccccc2C1=O,7.43 µM (active),
O=S(=O)(O)CCS,inactive,
Nc1ccc(S(=O)(=O)Nc2ccccn2)cc1,inactive,
CNNCc1ccc(C(=O)NC(C)C)cc1,inactive,
COc1cc([C@@H]2c3cc4c(cc3[C@H](O)[C@H]3COC(=O)[C@H]23)OCO4)cc(OC)c1OC,8.4 nM (active) and 1 nM (active),
CC(N)C12CC3CC(CC(C3)C1)C2 (stereo not given),inactive,
COC(=O)Nc1nc2ccc(C(=O)c3ccccc3)cc2[nH]1,0.188 µM (active),
CC[C@H](NC(C)C)[C@H](O)c1ccc(O)c2[nH]c(=O)ccc12,inactive,
Oc1c(Cl)cc(Cl)c2cccnc12,2.99 µM (active) and 7.43 µM (active),
Cc1cccc(N(C)C(=S)Oc2ccc3ccccc3c2)c1,,-3.33% (inactive)
CCn1cc(C(=O)O)c(=O)c2cc(F)c(N3CCN(C)CC3)cc21,inactive,
CC(C(=O)O)c1ccc2c(c1)CC(=O)c1ccccc1S2 (stereo not given),inactive,
COc1cc(NS(=O)(=O)c2ccc(N)cc2)nc(OC)n1,inactive,
C1CCC(C(CC2CCCCN2)C2CCCCC2)CC1 (stereo not given),26.4 µM (active),
CC(C)NCC(O)c1ccc(NS(C)(=O)=O)cc1 (stereo not given),,40.7% (inactive)
COc1ccccc1OCC(O)COC(N)=O (stereo not given),inactive,
Cc1ccnc2c1NC(=O)c1cccnc1N2C1CC1,inactive,
CC(=O)[C@H]1CC[C@H]2[C@@H]3CC=C4C[C@@H](O)CC[C@]4(C)[C@H]3CC[C@]12C,inactive,
